Assay outcomes deposited in PubChem BioAssay by National Center for Advancing Translational Sciences (NCATS).
Rows were chosen to be rich in hits. Some 7.6% of all compounds tested hit in one or more screens of this group.
KB-V1 MDR tox = kills drug-selected multidrug resistant KB-V1 cells. Potency, µM (highest dose often 46.1 µM), hits mostly cytotoxic. KB-V1 MDR cells viability, CellTiter-Glo, 72 h. actives 3.4% (n = 400,000); also: nearly all actives have a fitted effect of over 60% in size
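KB-V1, DMEM (no phenol red) + 10% FBS; cpd pin-transferred, titration series; 72 h, 37 degrees C; CellTiter-Glo, luminescence. Data normalized, curve-fit.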
KB-3-1 tox = KB-3-1 parental cell cytotoxicity | KB-3-1 viability, CellTiter-Glo ATP luminescence, 72 h | Potency, µM (doses to about 46.1 µM), hits mostly cytotoxic | actives 1.4% (n = 400,000) | AID 1347075; also: nearly all actives have a fitted effect of over 60% in size
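Viability of parental KB-3-1 cells, measured by CellTiter-Glo luminescence, followed a 72 h incubation at 37 °C with pinned compounds in phenol-red-free DMEM containing 10% FBS.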
SW480 rerep = inducers of DNA re-replication in SW480 colon cancer cells | actives 1.8% (n = 340,000) | SW480 DNA re-replication, Hoechst DNA content imaging, 48 h | Potency, µM (highest dose often 46.1 µM), usual class: activators; also: nearly all actives have a fitted effect of over 55% in size
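Hoechst fluorescence of nuclei (405 nm excitation, 500-530 nm emission) measured by plate-scanning imager after 48 hr compound exposure at 37 C; re-replication scored as increased number of nuclei with elevated intensity.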
MCF10A rereplic = DNA re-replication induction in MCF 10a cells; MCF 10A DNA re-replication, Hoechst nuclear intensity, 48 h; Potency, µM (top dose mostly 46.1 µM), actives largely listed as activators; actives 2.9% (n = 350,000); AID 624296; also: nearly all actives have a fitted effect of over 50% in size
KCNH2 WT inh = blocks the wildtype human KCNH2 potassium channel. actives 0.37% (n = 340,000). U2OS, BacMam KCNH2, thallium flux FluxOr; active compounds read low. Q12809. activity change, % at 1.84 µM. AID 720551;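 active = maximum activity change below -70%; inconclusive = maximum activity change between -70% and -50%; inactive = maximum activity change above -50%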
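U2OS cells were transduced with wild-type KCNH2 virus (2.03 x 10^8 / mL) for 4 h at room temperature, then cultured overnight at 37 C. Thallium flux was read with FluxOr dye. Rate constants were normalized to DMSO controls.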
KCNH2 3.1 inh = KCNH2 3.1 (human) potassium channel inhibition. activity change, % (tested at about 1.8 µM). actives 0.95% (n = 340,000). U2OS KCNH2 3.1, thallium flux FluxOr; active compounds read low;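 active = maximum activity change below -70%; inconclusive = maximum activity change from -70% to -50%; inactive = maximum activity change above -50%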;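 also: thallium influx rate constant from kinetic fluorescence after stimulation buffer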
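We transduce U2OS cells with the mutant 3.1 virus, culture them overnight, load FluxOr with Red40 quencher for 45 min, then add stimulation buffer and read kinetically for 2 min to derive a normalized rate constant.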
Of the large screens only hits and unclear results are named; the others gave an inactive call; ! = repeats disagree. Unless noted, calls follow the shape of the dose curve; as a rule, active = well fitted curve in the direction sought with a large enough effect; inconclusive = small, poorly fitted or top-dose-only effect, or another doubt; inactive = no such curve, though single readings can be large; an effect the other way counts as inactive or inconclusive.

CC(C)c1ccc(N(C(=O)c2snc(C(N)=O)c2N)C(C(=O)NCC2CCCO2)c2ccc(N(C)C)cc2)cc1 (centres undefined)	KB-V1 MDR tox 21µM, KB-3-1 tox inconclusive, MCF10A rereplic inconclusive
Cc1ccc(O)c(C2=Nc3ccccc3N=C(c3cccs3)C2)c1	KB-V1 MDR tox 15µM, KB-3-1 tox inconclusive, MCF10A rereplic 21µM
CCOC(=O)C1CC(c2ccccc2)=NN1c1ccccc1 (centres undefined)	none (no result: SW480 rerep, MCF10A rereplic)
CCOc1ccccc1NC(=O)Nc1nnc(N(C)Cc2ccccc2)s1	KB-V1 MDR tox inconclusive (no result: SW480 rerep, MCF10A rereplic, KCNH2 WT inh, KCNH2 3.1 inh)
O=C1CC(c2nc3ccccc3[nH]2)CN1c1cccc(Cl)c1 (centres undefined)	none (no result: SW480 rerep, MCF10A rereplic, KCNH2 WT inh, KCNH2 3.1 inh)
Cc1ccc(Nc2cc(C)c3ccc(O)cc3n2)cc1C	KB-3-1 tox inconclusive, SW480 rerep inconclusive, MCF10A rereplic 23µM
O=S(=O)(CCN1CCCCC1)CCS(=O)(=O)CCN1CCCCC1	SW480 rerep inconclusive
CCC1CCCCN1c1nc(-c2ccncc2)nc2ccccc12 (centres undefined)	KB-V1 MDR tox inconclusive, KB-3-1 tox inconclusive, SW480 rerep inconclusive, MCF10A rereplic 23µM
Cc1cccc(Nc2nnc(SCC(=O)Nc3ccccc3[N+](=O)[O-])s2)c1	KB-V1 MDR tox 21µM
O=C(/C=C/c1ccc(O)c([N+](=O)[O-])c1)c1ccc2ccccc2c1	SW480 rerep inconclusive, MCF10A rereplic 7.31µM
CCOC(=O)N1CCC(Nc2nc3ccccc3nc2NS(=O)(=O)c2ccc(Cl)cc2)CC1	KB-V1 MDR tox 15µM, KB-3-1 tox inconclusive
CCOC(=O)N1CCN(C(=O)c2ccc3c(=O)n(Cc4ccc(Cl)cc4)c(=S)[nH]c3c2)CC1	KB-V1 MDR tox 13µM, KB-3-1 tox 23µM, MCF10A rereplic inconclusive
CCc1nc(N)c(C#N)c(-c2ccc(F)cc2)c1C	none
COc1ccccc1C(=O)NC(=O)Nc1cccc(Cl)c1	none
CC(C)(C)C(=O)Nc1ccc(C(=O)CN2C(=O)NC3(CCOc4ccccc43)C2=O)cc1 (centres undefined)	none
Cc1ccc(-c2cccc(C3CC=CC4C3C(=O)N(Cc3ccccc3)C4c3cc(C)ccc3F)c2)cc1 (centres undefined)	KB-3-1 tox 20.6µM
O=[N+]([O-])c1ccc(C=C2c3ccccc3-c3ccccc32)cc1	KB-V1 MDR tox inconclusive (no result: SW480 rerep, MCF10A rereplic, KCNH2 WT inh, KCNH2 3.1 inh)
CC(=O)c1c(C)oc2c1C(=O)c1ccccc1C2=O	KB-V1 MDR tox 6.51µM, KB-3-1 tox inconclusive, SW480 rerep 7.31µM
Cc1ccc(OC(F)F)c(NC(=O)Nc2cccc(C(F)(F)F)c2)c1	KB-V1 MDR tox inconclusive, KB-3-1 tox inconclusive, SW480 rerep 11.2µM, MCF10A rereplic inconclusive
CC(C)CNC(=S)NNC(=O)c1csc2c1CCC(C)C2 (centres undefined)	KB-V1 MDR tox 7.31µM
N#Cc1cccc(NC(=O)CSc2ccccc2)c1	KB-V1 MDR tox inconclusive
COc1ccccc1NC(=O)O/N=C(\N)c1ccccc1	SW480 rerep 12µM, MCF10A rereplic inconclusive
CC1CC(C)CN(C(=O)c2ccc(NC(=O)c3ccc(=O)[nH]c3)cc2)C1 (centres undefined)	none
CCOc1ccc(C(=O)Nc2nc3ccccc3[nH]2)cc1OCC	KB-V1 MDR tox 5.2µM, KB-3-1 tox inconclusive
O=S(=O)(/N=C(/Nc1cccc2ccccc12)c1ccccc1)c1cccs1	KB-3-1 tox inconclusive
O=C(NCCCc1ccccc1)c1cccc([N+](=O)[O-])c1	none
COc1ccc(NC(=O)c2sc3nc(N4CCOCC4)c4c(c3c2N)CC(C(C)C)OC4)c(OC)c1 (centres undefined)	KB-V1 MDR tox inconclusive, SW480 rerep inconclusive
CCN(CC)CCCNc1nc2ccccc2c2[nH]c3ccc(OC)cc3c12	KB-V1 MDR tox 16µM, KB-3-1 tox inconclusive, SW480 rerep inconclusive (no result: KCNH2 3.1 inh)
Cc1cc(C)c(C(=O)N2CCCC(CNS(=O)(=O)c3cccs3)C2)o1 (centres undefined)	none
COc1cc2c(-c3cc(F)cc(F)c3)c(-c3ccsc3)oc(=O)c2cc1OC	KCNH2 3.1 inh -106
CCOC(=O)[C@]12Cc3c(cc(OC)c(OC)c3OC)[C@H]1N(C1CCCCC1)C(=O)c1cc(OC)ccc12	KB-V1 MDR tox 4.6µM, KB-3-1 tox 3.3µM (no result: SW480 rerep, MCF10A rereplic, KCNH2 WT inh, KCNH2 3.1 inh)
Cc1ccc(-c2nc(C)c(CCNC(=O)c3cccs3)s2)cc1	KB-V1 MDR tox inconclusive (no result: SW480 rerep, MCF10A rereplic, KCNH2 WT inh, KCNH2 3.1 inh)
O=S1(=O)N=C(Oc2ccccc2-c2ccccc2)c2ccccc21	KB-V1 MDR tox inconclusive (no result: SW480 rerep, MCF10A rereplic, KCNH2 WT inh, KCNH2 3.1 inh)
Cn1c(=O)c2c(nc(N/N=C3\CCCc4ccccc43)n2Cc2ccc(F)cc2)n(C)c1=O	none
COc1ccc(O)c(C(=O)c2cnn(C(=O)c3cccc(S(=O)(=O)N4CCOCC4)c3)c2)c1	none
O=C1NC(=O)C(c2cn(-c3ccccc3)nc2-c2ccc(F)cc2)N1 (centres undefined)	SW480 rerep inconclusive, MCF10A rereplic 18µM
Cc1ccc(N2C(=O)CCC2=O)c(C)c1	none
COc1ccc2oc(=O)c(-c3csc(Nc4ccc(O)cc4)n3)cc2c1	KB-V1 MDR tox inconclusive, KB-3-1 tox inconclusive, SW480 rerep inconclusive, MCF10A rereplic 4.1µM
C=CCNC(=S)Nc1sc2c(c1C(=O)OCC)CC(C(C)C)OC2 (centres undefined)	KB-V1 MDR tox inconclusive, SW480 rerep inconclusive, MCF10A rereplic 12µM
O=C(CCN1CCOCC1)Nc1cc(C(=O)Nc2ccc(Cl)cc2)ccc1N1CC2CC(C1)c1cccc(=O)n1C2 (centres undefined)	KB-V1 MDR tox inconclusive
Cc1cccc(NC(=O)c2ccc(NCC3CCCO3)c([N+](=O)[O-])c2)c1 (centres undefined)	KB-V1 MDR tox 4.11µM
COc1ccc(C)cc1S(=O)(=O)N(C)CC(=O)N1CCCC1	SW480 rerep 2.31µM, KCNH2 3.1 inh inconclusive
Cn1c(=O)oc2cc(S(=O)(=O)CCC(=O)N3CCN(c4ccccc4F)CC3)ccc21	KB-V1 MDR tox inconclusive
O=C(Nc1nnc(-c2ccc(F)cc2)o1)c1cc(Cl)sc1Cl	KB-3-1 tox inconclusive, MCF10A rereplic 1µM
COc1ccccc1N1CCN(Cc2ccc(OC)c(OC)c2OC)CC1	none
COc1ccc(-c2ccc(F)cc2)cc1[C@H]1[C@H]2C=CC[C@@H](C)[C@@H]2C(=O)N1Cc1ccccc1	KB-V1 MDR tox inconclusive, KB-3-1 tox inconclusive, MCF10A rereplic 20.6µM
COc1ccc(/C=N/NC(=O)c2cc3cc(OC)c(OC)cc3[nH]2)cc1	none
O=C1NCCN/C1=C\C(=O)c1ccc(Cl)cc1	none
CCOC(=O)C(C)Oc1cccc2c(=O)n(CC(=O)NCc3ccco3)ccc12 (centres undefined)	KB-3-1 tox 0.73µM, SW480 rerep 1.3µM, MCF10A rereplic inconclusive
